Data taken from the supplement of paper PMC7156485.
± gives the standard deviation of the averaged measurements.

Assays:
Details in all cases: concentration: 10 µM; 24 h
HCC1569 [1] = experiment: cell number relative to DMSO (% of DMSO); higher = more cells (less growth inhibition / toxicity)
Summary of the method: (§1)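 H1.0 nuclear intensity or cell number is expressed as percent of the plate control, with the median of replicates taken. HCC1569 and TDF cells were treated with compounds at 10 µM for 24 h at 37 °C, in triplicate, then fixed and immunostained for H1.0 with DAPI as a nuclear stain. HCC1569 values were smoothed to correct for positional effects.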

TDF [2] = experiment: as above
Summary of the method: as §1

TDF [3] = experiment: H1.0 immunofluorescence intensity relative to DMSO (% of DMSO); higher = stronger H1.0 induction, active = 120 or more
Summary of the method: as §1

HCC1569 [4] = experiment: H1.0 immunofluorescence intensity relative to DMSO (% of DMSO); higher = stronger H1.0 induction, active = 140 or more
Summary of the method: as §1
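Wherever H1.0 immunofluorescence intensity relative to DMSO is given: TDF is a line of transformed human dermal fibroblasts of mesenchymal origin.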
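Wherever cell number relative to DMSO is given: TDF denotes transformed human dermal fibroblasts of mesenchymal origin.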

Compound | cell number (HCC1569 [1]) | cell number (TDF [2]) | H1.0 immunofluorescence intensity (TDF [3]) | H1.0 immunofluorescence intensity (HCC1569 [4])
CC1(C(=O)O)CCCC2(C)c3cc(O)ccc3CCC12 (centres undefined) [Podocarpic acid] | 100 | 102 | 101 (inactive) | 85.3 (inactive)
CN(C)C(=O)Oc1cccc([N+](C)(C)C)c1.COS(=O)(=O)[O-] | 109 | 103 | 97.7 (inactive) | 98.3 (inactive)
COc1ccc(C(=O)c2c(C)n(CCN3CCOCC3)c3cc(I)ccc23)cc1 | 85.1 | 82.3 | 108 (inactive) | 128 (inactive)
CN1C2CCC1CC(O)C2 (centres undefined) [Tropine] | 102 | 104 | 96.1 (inactive) | 90 (inactive)
CC(O)(CS(=O)(=O)c1ccc(F)cc1)C(=O)Nc1ccc(C#N)c(C(F)(F)F)c1 (centres undefined) [Bicalutamide] | 99.1 | 104 | 94.6 (inactive) | 98.8 (inactive)
Br.CC(Cc1ccc(O)cc1)NCC(O)c1cc(O)cc(O)c1 (centres undefined) [Fenoterol hydrobromide] | 104 | 105 | 88.3 (inactive) | 112 (inactive)
CC(=O)OC1CC2CCC3C(CCC4(C)C3CC([N+]3(C)CCCCC3)C4OC(C)=O)C2(C)CC1[N+]1(C)CCCCC1.[Br-].[Br-] (centres undefined) [Pancuronium.2Br] | 100 | 92 | 93.9 (inactive) | 102 (inactive)
COc1ccc2[nH]cc(CCN)c2c1.Cl [O-Methylserotonin hydrochloride] | 96.9 | 97.6 | 89.1 (inactive) | 106 (inactive)
Cc1nc(-c2ccc(-c3ccc(C(=O)N4CCc5cc6c(cc54)C4(CCN(C)CC4)CO6)cc3)c(C)c2)no1.Cl | 70.1 | 94.7 | 114 (inactive) | 150 (active)
CC1=CC2c3cccc4[nH]cc(c34)CC2N(C)C1 (centres undefined) [Agroclavine] | 100 | 103 | 95.3 (inactive) | 98.1 (inactive)
Cl.NNC(N)=O [Semicarbazide hydrochloride] | 102 | 111 | 89 (inactive) | 108 (inactive)
CP(=O)(O)CCCN.Cl | 102 | 98.3 | 92.5 (inactive) | 107 (inactive)
CC1OC(OC2CC(O)C3(CO)C4C(O)CC5(C)C(C6COC(=O)C6)CCC5(O)C4CCC3(O)C2)C(O)C(O)C1O (centres undefined) [Dihydroouabain] | 61.7 | 43.7 | 104 (inactive) | 82.2 (inactive)
C[N+](C)(C)CCCCCCCCCC[N+](C)(C)C [Decamethonium] | 105 | 118 | 91 (inactive) | 102 (inactive)
CCC(C)CC(C)N (centres undefined) [1,3-dimethylpentylamine] | 103 | 106 | 99 (inactive) | 96.9 (inactive)
Br.C#CCOC(=O)C1=CCCN(C)C1 [Arecaidine propargyl ester hydrobromide] | 100 | 98.1 | 93.1 (inactive) | 92.2 (inactive)
Nc1ncnc2c1ccn2C1OC(CO)C(O)C1O (centres undefined) [Tubericidin] | 42.7 | 32.3 | 118 (inactive) | 70.1 (inactive)
CC1OCC(C[N+](C)(C)C)O1.[I-] (single isomer, unassigned; (+)) [(+)-cis-Dioxolane iodide] | 102 | 103 | 96 (inactive) | 99.6 (inactive)
Cl.NCCc1ccc(O)cc1 [4-Hydroxyphenethylamine hydrochloride] | 96.2 | 100 | 96.7 (inactive) | 100 (inactive)
CCCN1CCOC2c3cc(O)ccc3OCC21.Cl (racemic) | 104 | 91 | 88.1 (inactive) | 96.5 (inactive)
CC(O)C(C)OC(=O)C1CC2c3cccc4c3c(cn4C(C)C)CC2N(C)C1.O=C(O)C=CC(=O)O (centres undefined) [LY-53,857 maleate] | 107 | 107 | 96.5 (inactive) | 90.5 (inactive)
CCC1C=CC=CCC(C)C(O)C(C)(O)C(=O)C(C)C(O)C(C)C(=O)C(C)C(O)C(C)C=CC(=O)OC2C(C)C(CC1)OC1(CCC(C)C(CC(C)O)O1)C2C (centres undefined) [Oligomycin A] | 79.8 ± 16 | 87 ± 27 | 93.9 (inactive) | 114 (inactive)
CN(C)CCc1ccc(O)cc1.CN(C)CCc1ccc(O)cc1.O=S(=O)(O)O [Hordenine sulfate] | 99.3 | 99.9 | 104 (inactive) | 99.9 (inactive)
Cc1nccc2c1[nH]c1ccccc12 [Harmane] | 100 ± 0.98 | 106 ± 11 | 97 (inactive) | 96.7 (inactive)
C[N+](C)(C)CC(=O)O.[Cl-] [Betaine hydrochloride] | 104 | 113 | 89.4 (inactive) | 82.7 (inactive)
NCC(CC(=O)O)c1ccc(Cl)cc1 (racemic) | 99.3 | 112 | 94.3 (inactive) | 99.1 (inactive)

Compound | cell number (HCC1569 [1]) | cell number (TDF [2]) | H1.0 immunofluorescence intensity (TDF [3]) | H1.0 immunofluorescence intensity (HCC1569 [4])
c1ccc2c(c1)[nH]c1cnccc12 [Norharmane] | 100 | 106 | 97.6 (inactive) | 92 (inactive)
CCCN1CCCC2Cc3[nH]ncc3CC21 (racemic) | 99.6 | 96.7 | 100 (inactive) | 106 (inactive)
C#CC1(O)CCC2C3CCC4=CC(=O)CCC4=C3C=CC21CC (centres undefined) [Gestrinone] | 99.4 | 100 | 91.2 (inactive) | 112 (inactive)
NC(CCP(=O)(O)O)C(=O)O (racemic) | 99.4 | 101 | 96.9 (inactive) | 91.1 (inactive)
Cc1ccccc1-n1c(Cn2cnc3c(N)ncnc32)nc2cccc(C)c2c1=O | 90.8 | 99.7 | 91.9 (inactive) | 102 (inactive)
CCN1CC2(C)CCC(O)C34C5CC6C(OC)CC(O)(C(CC23)C14)C5C6O (centres undefined) [Karakoline] | 103.2 ± 0.75 | 99.5 ± 1.5 | 96.4 (inactive) | 99.8 (inactive)
CCCCCC=CCC=CCC=CCC=CCCCC(=O)NCC(=O)O [N-arachidonylglycine] | 101 | 99.4 | 98.2 (inactive) | 99.6 (inactive)
CC1CCC2(O)C3(C)CC4(O)OC2(C1O)C1(O)C3(O)C(OC(=O)c2ccc[nH]2)C(O)(C(C)C)C41C (centres undefined) [Ryanodine] | 106 | 101 | 93 (inactive) | 88 (inactive)
O=c1[nH]c2ccccc2n1C1CCN(Cc2ccc(-c3nc4cc5[nH]cnc5cc4nc3-c3ccccc3)cc2)CC1 [Akt Inhibitor VIII, Isozyme-Selective, Akti-1/2] | 75.9 | 81.2 | 105 (inactive) | 131 (inactive)
COCC1OC(=O)c2coc3c2C1(C)C1=C(C3=O)C2CCC(=O)C2(C)CC1OC(C)=O (centres undefined) [Wortmannin from Penicillium funiculosum] | 41.7 | 100 | 89.5 (inactive) | 153 (active)
CN1CC(NS(=O)(=O)N(C)C)CC2c3cccc4c3c(cn4C)CC21 (centres undefined) [Mesulergine] | 100 | 103 | 93.4 (inactive) | 120 (inactive)
N#CC(C#N)=Cc1ccc([N+](=O)[O-])c(O)c1 [Tyrphostin AG 126] | 99.1 | 111 | 102 (inactive) | 103 (inactive)
CC(C)N(CCC(C(N)=O)(c1ccccc1)c1ccccn1)C(C)C.O=P(O)(O)O (centres undefined) [Disopyramide phosphate] | 106 | 105 | 97.6 (inactive) | 94.1 (inactive)
CN1CC(CO)CC2c3cccc4[nH]cc(c34)CC21 (centres undefined) [9,10-Dihydrolysergol] | 96.5 | 98.2 | 102 (inactive) | 92.7 (inactive)
COc1ccc2c(c1)C13CCCCC1C(C2)NCC3.Cl (centres undefined) [3-Methoxy-morphanin hydrochloride] | 99.1 | 107 | 97.3 (inactive) | 99.5 (inactive)
NNC(=O)c1ccc(O)cc1 [4-Hydroxybenzhydrazide] | 97.7 | 100 | 97.5 (inactive) | 95.1 (inactive)
CS(=O)(=O)O.Cc1c(C(=O)c2cccc3ccccc23)c2cccc3c2n1C(CN1CCOCC1)CO3 (stereo not drawn) [( R)-(+)-WIN 55,212-2 mesylate] | 72.8 | 53.4 | 131 (active) | 209 (active)
CCC1(O)C(=O)OCc2c1cc1n(c2=O)Cc2cc3ccccc3nc2-1 [(S)-(+)-Camptothecin] | 54.2 | 26.9 | 126 (active) | 114 (inactive)
CC1CCC2(NC1)OC1CC3C4CCC5CC(O)CCC5(C)C4CCC3(C)C1C2C (centres undefined) [Tomatidine] | 104 | 102 | 99.2 (inactive) | 83.5 (inactive)
COC1=C(OC)C(=O)C(=C2C(C)=C(C(=O)O)NC(c3ccc4c(n3)C(=O)C(N)=C(OC)C4=O)=C2N)C=C1 [Streptonigrin] | 41.2 | 5.53 | 171 (active) | 128 (inactive)
CCNC(=O)C[C@@H]1N=C(c2ccc(Cl)cc2)c2cc(OC)ccc2-n2c(C)nnc21 | 86.4 | 71.9 | 141 (active) | 198 (active)
CC(=O)NC1CN2CCC(O)C2C(O)C1O (centres undefined) [6-Acetamido-6-deoxy-castanospermine] | 103 | 103 | 97.2 (inactive) | 87.4 (inactive)
CCCN1CCCC2Cc3[nH]ncc3CC21.Cl (single isomer, unassigned; (-)) [(-)-Quinpirole hydrochloride] | 99.3 | 101 | 87.5 (inactive) | 100 (inactive)
C[N+]1([O-])C2CCC1CC(OC(=O)C(CO)c1ccccc1)C2.Cl (centres undefined) | 97.9 | 107 | 92.4 (inactive) | 85 (inactive)
CCCN(CCC)C1CCc2ccc(O)cc2C1 (racemic) | 102 | 111 | 88.7 (inactive) | 95.4 (inactive)
